From PubChem BioAssay
HP1b chromo inh = blocks HP1-beta chromodomain binding to methylated histone tails | P83916 | AlphaScreen HP1-beta / biotin-H3K9me3 peptide binding | Potency, µM (series often up to 114 µM), most hits filed as inhibitors | 390,000 compounds, 0.56% hits | AID 540317; also: nearly all actives have a fitted effect of over 70% in size
Target sequence (P83916 whole entry, looked up): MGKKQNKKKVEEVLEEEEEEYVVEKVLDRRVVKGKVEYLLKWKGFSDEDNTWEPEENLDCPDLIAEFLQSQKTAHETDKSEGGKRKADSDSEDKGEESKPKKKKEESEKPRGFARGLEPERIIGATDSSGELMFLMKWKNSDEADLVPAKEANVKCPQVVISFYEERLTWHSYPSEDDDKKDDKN
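AlphaScreen: HP1-beta (50 nM) preformed 30 min with biotin-H3(1-18)K9me3 peptide (50 nM) in PBS pH 7.4, 0.01% Tween-20. Compound added for 30 min at RT, then streptavidin donor/nickel chelate acceptor beads (10 ug/mL) for 30 min.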
BAZ2B inh = inhibitors of human BAZ2B bromodomain; Q9UIF8; AlphaScreen BAZ2B-H3K14Ac peptide displacement; Potency, µM (series often up to 114 µM), hits mostly inhibitors; 360,000 compounds, 4.4% hits; also: nearly all actives have a fitted effect of over 60% in size
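BAZ2B (50 nM) with biotin-H3(5-23)K14Ac peptide (50 nM) in PBS pH 7.4, 0.01% Tween-20, preformed 30 min, then compound 30 min at room temperature; top concentration 110uM. AlphaScreen streptavidin donor/nickel chelate acceptor beads (10 ug/mL final), 20 min dark, signal read.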
TDP1 block = inhibitors of human tyrosyl-DNA phosphodiesterase TDP1; recombinant TDP1, AlphaScreen DNA substrate cleavage; 350,000 compounds, 0.28% hits; Potency, µM (highest dose often 130 µM), hits mostly inhibitors; also: nearly all actives have a fitted effect of over 40% in size
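AlphaScreen read-out: signal falls as enzyme removes the 3' tyrosine-FITC from a 5'-biotinylated DNA oligo (15 nM, 5 min, RT). Enzyme was E. coli-made recombinant Tdp1 at 1 nM, exposed to compound for 15 min beforehand; beads 10 ug/ml, 10 min.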
JMJD2A Tudor inh = JMJD2A Tudor domain (human) inhibition; AID 504339; Potency, µM (doses to about 114 µM), actives largely listed as inhibitors; 390,000 compounds, 4.4% hits; O75164; AlphaScreen JMJD2A-Tudor / H3K4me3 peptide binding; also: nearly all actives have a fitted effect of over 50% in size
G9a block = inhibitors of human histone lysine methyltransferase G9a; G9a H3K9 monomethylation, AlphaScreen, 2 h; Potency, µM (titrated, usually from 102 µM), actives largely listed as inhibitors; 350,000 compounds, 8.8% hits; also: nearly all actives have a fitted effect of over 75% in size
Target sequence (Q96KQ7 913-1193 limits assumed): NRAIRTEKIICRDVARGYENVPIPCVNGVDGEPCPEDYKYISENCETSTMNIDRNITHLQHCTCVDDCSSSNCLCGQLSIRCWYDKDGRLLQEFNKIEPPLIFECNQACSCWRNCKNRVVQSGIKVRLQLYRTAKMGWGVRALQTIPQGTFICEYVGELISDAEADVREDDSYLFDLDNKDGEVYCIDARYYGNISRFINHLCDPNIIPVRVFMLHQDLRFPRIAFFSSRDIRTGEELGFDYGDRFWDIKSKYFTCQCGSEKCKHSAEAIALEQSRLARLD
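Methyltransferase reactions run at room temperature for 2 h (20 nM enzyme, 500 nM biotin-H3K9 peptide, 20 uM SAM) after a 15 min compound preincubation; product detected by AlphaScreen beads and anti-H3K9me1 antibody.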
Sfp PPTase inh = Sfp phosphopantetheinyl transferase inhibition | Q9F4F7 | Biochemical Sfp PPTase activity, qHTS | Potency, µM, most hits filed as inhibitors | 310,000 compounds, 3.5% hits;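 also: the enzyme is Sfp with the accession as filed and its product quenches rhodamine fluorescence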
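Reaction rates are the 30-min fluorescence difference (ex 525, em 598 nm) in wells containing 15 nM Sfp, 5 uM rhodamine-CoA and 12.5 uM BHQ-2-YbbR at pH 7.6 with 10 mM MgCl2.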
Hits are given with their value; n = inactive; u = inconclusive; x = no result shown; ! = not confirmed by another sample; [ ] = dose if it differs, or a comment. Sampled rows, rich in hits. Any-hit rate of the full collection: about 12%. Calls follow the shape of the dose curve; as a rule, active = well fitted curve in the direction sought with a large enough effect; inconclusive = small, poorly fitted or top-dose-only effect, or another doubt; inactive = no such curve, though single readings can be large; an effect the other way counts as inactive or inconclusive.

SMILES | HP1b chromo inh | BAZ2B inh | TDP1 block | JMJD2A Tudor inh | G9a block | Sfp PPTase inh
Cc1ccc2c(c1)N(CC(=O)NCCCN1CCOCC1)C(=O)c1cccnc1O2 | n | n | x | n | x | n
Cc1csc(Nc2ccc(Cl)cc2)n1 | n | u | n | n | 45µM | n
CCc1cccc(C)c1Nc1c(-c2cccs2)nc2ncccn12 | n | n | n | n | n | x
O=C(C1=C(O)C(=O)N(CCN2CCOCC2)C1c1ccc([N+](=O)[O-])cc1)c1cccs1 (stereo not given) | n | n | x | 45µM | u | n
CCc1c(C)sc(NC(=O)c2cc(-c3ccc(OC)c(OC)c3)on2)c1C#N | u | n | n | n | 7.94µM | n
Cc1nnc(SCCn2c(N3CCC(Cc4ccccc4)CC3)nc3c2c(=O)[nH]c(=O)n3C)s1 | n | u | x | n | n[12.7 µM] | n
COC(=O)C1C(=O)c2c(C)noc2CC1(C)C (stereo not given) | n | n | n | n | n | n
Nc1ccccc1C(=O)C[C@@H](N)C(=O)O | x | x | n | x | n | n
CCOc1cccc2c1OC1(C)CC2NC(=O)N1c1cccc(C(=O)N2CCN(c3ccccn3)CC2)c1 (stereo not given) | n | n | n | n | n | n
Cc1cc(NCc2ccncc2)ccc1Br | u | 50µM | u | 18µM | x | 79µM
Cc1csc(C(C#N)C(=O)c2ccncc2)n1 (stereo not given) | n | n | n | n | 50µM | n
CCOc1ccc(C(=O)CCN2CCCCC2)cc1 | n | n | n | n | 8.91µM | n
Cc1ccc2cc(C(c3nnnn3C(C)(C)C)N3CCCC3)c(=O)[nH]c2c1C (stereo not given) | x | n | n | x | 32µM | 45µM
O=C1CC(=C2c3ccccc3-c3ccccc32)C(=O)N1CCCCN1CCN(c2ccccc2)CC1 | n | u | n | u | 7.9µM | n
CC(C)Cn1c(N)c(C(=O)CSc2nc3ncc(Cl)cc3[nH]2)c(=O)n(C)c1=O | n | n | n[0.505 µM] | u | 28.2µM | x
COc1ccc(C(=O)NC(=S)Nc2ccc(CN3CCOCC3)cc2)cc1 | n | n | n | n | 45µM | n
Cc1cccc(CNc2ccc(S(=O)(=O)N3CCCCC3)cc2)c1 | n | n | n | n | n[2.33 µM] | x
COc1cc(C(Nc2ccc3c(c2)OCO3)C(=O)NC2CCCCC2)cc(OC)c1OC (stereo not given) | n | 40µM | n | u | 2.8µM | 13µM
CCCCCC(=O)NNC(=S)NC(=O)c1ccc([N+](=O)[O-])cc1 | u | n | n | u | 2.5µM | 35µM
CCc1cccc(NS(=O)(=O)c2ccc3c(c2)N(C)CCO3)c1 | n | u | n | 31.6µM | u | n
Cc1cccc(Nc2nc(C)cc(C)c2C#N)c1 | n | n | x | n | n[0.501 µM] | n
CCOc1ccc(/C=C2\SC(=S)N(C)C2=O)cc1OC | n | n | n | n | x | n
Cc1cccc(C)c1NC(=O)C1C2C=CC(C2)C1C(=O)NCc1ccccn1 (stereo not given) | n | 79µM | n | n | u | n
CCn1c(-c2c(Cl)c(C)nn2C)n[nH]c1=S | n | n | n | 20µM | 11µM | n
Cc1cc(C(=O)OCC(=O)NCCc2ccccc2)c2ccccc2n1 | n | n | n | n | n | x
SMILES | HP1b chromo inh | BAZ2B inh | TDP1 block | JMJD2A Tudor inh | G9a block | Sfp PPTase inh
COCCN=c1scc(-c2cc(OC)c(OC)c(OC)c2)n1/N=C/c1c(C)[nH]c2ccccc12 | u | 11.2µM | n | 20µM | u | n
CCOC(=O)c1c(NC(=O)c2noc3c2CCCC3)sc(C)c1C | x | n | n | x | 28µM | 32µM
O=C(O)c1cccc2c1-c1ccccc1/C2=N\Nc1ccccc1 | n | n | x | u | 50.1µM | 12.6µM
Cc1ccc(C(=O)O)cc1NC(=S)NC(=O)Cc1ccccc1 | n | n | n | n | n | n
COc1ccc(C(=O)NNC2=NCCCCC2)cc1 | n | n | n | n | 32µM | n
C[C@H](NC(=O)c1nc[nH]c1C(=O)N[C@@H](Cc1ccccc1)C(=O)OCc1ccccc1)C(=O)OCc1ccccc1 | n | n | x | n | x | n
Cc1ccc(CN(Cc2ccco2)C(=O)COc2cccc(C)c2C)o1 | n | n | n | u | n | x
Nc1c(-c2ccccc2)c(CN2CCOCC2)nn1-c1ccc(F)cc1 | n | n | n | n | 20µM | n
COc1ccc(-c2nc(CSCC(=O)N3CCC(C(N)=O)CC3)c(C)o2)cc1OC | n | n | n | n | 44.7µM | n
COCC1CCN(C(=O)C2CCC(=O)N(Cc3cccc(F)c3)C2)CC1 (stereo not given) | n | n | n | n | n | n
O=C(O)/C=C/C(=O)Nc1ccc(Cl)c(C(=O)O)c1 | n | u | x | n | u | n
O=C(CNCc1ccccc1)NCCCN1CCCC1=O | u | n | x | 2µM | 22µM | n
O=C(Nc1cc([N+](=O)[O-])ccc1Cl)C(Sc1ccccc1)c1ccccc1 (stereo not given) | u | n | n | 79µM | n | n
Cc1[nH]n(-c2ccccc2)c(=O)c1/C=N/NC(=O)COc1ccccc1[N+](=O)[O-] | n | 79.4µM | n | 79.4µM | n | n
CC(C)C(=O)Nc1sc2c(c1-c1nc3ccccc3[nH]1)CCCC2 | n | n | n | n | 14.1µM | n
CCCc1cnc(N2CCN(C(=O)c3ccc(OC)cc3)CC2)nc1 | n | n | x | n | n | n
Cc1ccc(C)c(OCC(=O)Nc2cc(C(=O)O)cc(C(=O)O)c2)c1 | n | n | n | n | 45µM | n
CO[C@H]1COC(=O)CCC[C@H](C)[C@@H](OC)COC(=O)C/C=C\[C@@H]1C | x | x | n[21 µM] | x | x | n
CCCCN(Cc1nc2ccccc2c(=O)[nH]1)C(=O)c1nn(C)c(=O)c2ccccc12 | n | n | n | n | u | x
N#C/C(=C\c1ccco1)c1nc2ccccc2s1 | n | u | n | n | 8.9µM | n
Nc1c(-c2ccccc2)c(CN2CCOCC2)nn1-c1cccc([N+](=O)[O-])c1 | n | n | n | n | n | n
Fc1ccc(-c2nnsc2Sc2ccccn2)cc1 | n | n | n | n | n | n
Cc1ccc(CN2CCN(/N=C/c3ccc(C(F)(F)F)cc3)CC2)cc1 | u | n | n | u | n | n
COC(=O)c1c(N)sc(C(=O)N2CCOCC2)c1C | n | n | n | n | n[12.7 µM] | n
COc1ccc(/C=C/C(=O)N/C(=C\c2ccco2)C(=O)NCCc2nc3ccccc3[nH]2)cc1 | n | u | n | u | 44.7µM | u
SMILES | HP1b chromo inh | BAZ2B inh | TDP1 block | JMJD2A Tudor inh | G9a block | Sfp PPTase inh
C=CCn1c(-c2cc3cccc(OC)c3o2)n[nH]c1=S | n | u | n | 39.8µM | 6.31µM | n
Cc1ccnc(NC(=O)CCC(=O)N(Cc2ccco2)C(C(=O)NC(C)C)c2ccc(F)cc2)c1 (stereo not given) | n | n | n | n | n | n
COc1ccc(N2CCN(C(=O)COC(=O)CCOc3ccccc3C)CC2)cc1 | n | u | n[0.505 µM] | u | 32µM | x
COc1ccccc1-c1nccc(NCc2cccs2)n1 | x | x | x | x | n[0.501 µM] | 79.4µM
CC(=O)NCCc1nc2ccccc2[nH]1 | n | n | n | n | n | n
CN(C)CCNC(=O)c1cccc2nc3cccc(F)c3nc12 | n | x | x | n | x | x
O=C(O)COc1ccc(/C=C/C(=O)c2ccc(C3CCCCC3)cc2)cc1 | n | n | x | n | 22µM | n
